RORg inh – inhibitors of mouse ROR gamma transcriptional activity; P51450; Drosophila S2 Gal4-RORgamma UAS-luciferase reporter, 20 h; Potency, µM (doses to about 53.6 µM), hits mostly inhibitors; 310,000 compounds, 5.4% hits; also: nearly all actives have a fitted effect of over 60% in size
Target sequence (P51450 whole entry, looked up, the tested form may be a part): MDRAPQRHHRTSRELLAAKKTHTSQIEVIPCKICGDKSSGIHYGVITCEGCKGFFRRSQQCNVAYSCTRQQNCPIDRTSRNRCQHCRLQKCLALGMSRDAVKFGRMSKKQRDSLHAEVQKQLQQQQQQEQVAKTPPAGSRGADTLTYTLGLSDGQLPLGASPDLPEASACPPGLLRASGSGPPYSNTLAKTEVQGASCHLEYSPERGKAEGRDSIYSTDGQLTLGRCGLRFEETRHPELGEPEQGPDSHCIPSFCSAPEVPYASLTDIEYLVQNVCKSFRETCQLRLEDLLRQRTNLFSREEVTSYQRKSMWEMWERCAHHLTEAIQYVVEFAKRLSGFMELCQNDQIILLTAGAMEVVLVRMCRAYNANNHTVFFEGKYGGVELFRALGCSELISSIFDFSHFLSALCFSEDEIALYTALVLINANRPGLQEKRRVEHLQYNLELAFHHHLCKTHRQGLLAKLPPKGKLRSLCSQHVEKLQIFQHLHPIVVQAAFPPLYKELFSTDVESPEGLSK
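Drosophila S2 cells stably expressing Gal4-DBD/mouse RORγ fusion under metallothionein promoter plus UAS-luciferase; compound 1 h, then 700 uM CuSO4 induction for 20 h at ambient temperature; inhibition read as reduced luminescence.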
Gal4-VP16 FLuc – Gal4-VP16 reporter inhibition counter-screen; 310,000 compounds, 3.5% hits; Drosophila S2 Gal4-VP16 UAS-luciferase, luminescence, 20 h; AID 2546; Potency, µM (highest dose often 53.6 µM), usual class: inhibitors;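 also: Gal4-VP16 expression switched on by copper sulfate through the metallothionein promoter; nearly all actives have a fitted effect of over 50% in size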
MCF10A rerep – DNA re-replication induction in MCF 10a cells; 350,000 compounds, 2.9% hits; MCF 10A DNA re-replication, Hoechst nuclear intensity, 48 h; Potency, µM (highest dose often 46.1 µM), usual class: activators; AID 624296; also: nearly all actives have a fitted effect of over 50% in size
KB-V1 cytotox – kills drug-selected multidrug resistant KB-V1 cells; AID 1347076; 400,000 compounds, 3.4% hits; KB-V1 MDR cells viability, CellTiter-Glo, 72 h; Potency, µM (series often up to 46.1 µM), hits mostly cytotoxic; also: nearly all actives have a fitted effect of over 60% in size
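Cells of the MDR subline KB-V1 are plated, dosed with compound at multiple concentrations, and incubated 72 h at 37 degrees C; CellTiter-Glo is then added and luminescence read after 10 min.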
KB-3-1 cytotox – KB-3-1 parental cell cytotoxicity. KB-3-1 viability, CellTiter-Glo ATP luminescence, 72 h. Potency, µM (series often up to 46.1 µM), usual class: cytotoxic. AID 1347075. 400,000 compounds, 1.4% hits; also: nearly all actives have a fitted effect of over 60% in size
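Using CellTiter-Glo luminescence, growth of non-resistant KB-3-1 adenocarcinoma cells is assessed 72 h after pin-tool compound addition at 37 °C. Normalized responses across the concentration series yield fitted curves.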
SW480 rerep – induces DNA re-replication in SW480 colon adenocarcinoma cells; SW480 DNA re-replication, Hoechst DNA content imaging, 48 h; Potency, µM (series often up to 46.1 µM), most hits filed as activators; 340,000 compounds, 1.8% hits; also: nearly all actives have a fitted effect of over 55% in size
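Quantitative HTS format with DMSO vehicle controls; 48 hr drug incubation at 37 C, then 40 min Hoechst staining and scanning imager measurement at 405 nm excitation.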
Each line names hits and unclear results; the compound was inactive in the other large screens. An excerpt weighted towards active compounds, which were near 10% of everything screened. Calls follow the shape of the dose curve; as a rule, active = well fitted curve in the direction sought with a large enough effect; inconclusive = small, poorly fitted or top-dose-only effect, or another doubt; inactive = no such curve, though single readings can be large; an effect the other way counts as inactive or inconclusive.

O=C1CCCN2N=C(SCC(=O)Nc3ccc([N+](=O)[O-])cc3)SC2=N1	MCF10A rerep 5.2µM, SW480 rerep 2.9µM
O=S(=O)(Nc1ncccn1)c1ccc(Cl)cc1	none
CCn1c(SCC(=O)NNC(=S)Nc2ccccc2)nnc1-c1ccc(Cl)cc1	RORg inh 4µM, Gal4-VP16 FLuc 1.3µM (no result: SW480 rerep)
COc1ccc(/C=C/c2nc3ccccc3c(=O)o2)cc1	RORg inh 4.5µM, Gal4-VP16 FLuc 7.9µM
O=C(N/N=C/c1cccs1)c1cccc(NC(=O)c2ccccc2Cl)c1	RORg inh inconclusive, Gal4-VP16 FLuc 14µM
O=C(Nc1cccc(C(=O)O)c1)/C(=C\c1ccc2c(c1)OCO2)NC(=O)c1ccco1	MCF10A rerep 0.58µM
O=C1NN=C2CCCCCCCCCCC12 (centres undefined)	none (no result: RORg inh, Gal4-VP16 FLuc, MCF10A rerep, SW480 rerep)
COC(=O)c1ccccc1SC1CC(=O)N(c2ccccc2)C1=O (centres undefined)	RORg inh inconclusive, Gal4-VP16 FLuc inconclusive
COc1ccc(C2C(C#N)=C(N)Oc3c2ccc2cccnc32)cc1OC (centres undefined)	RORg inh inconclusive, Gal4-VP16 FLuc inconclusive, MCF10A rerep 4.61µM, KB-3-1 cytotox 2.59µM, SW480 rerep 1.64µM
S=c1[nH]nc(CSCc2ccccc2Cl)n1-c1ccccc1	RORg inh 1µM, Gal4-VP16 FLuc 6.3µM
CCOC(=O)c1cc2c(=O)n3cccc(C)c3nc2n(Cc2ccco2)c1=NC(=O)c1cccnc1	SW480 rerep inconclusive
CCOc1ccc(C(=O)NCCn2cc(SCC(=O)Nc3ccccc3)c3ccccc32)cc1	KB-3-1 cytotox inconclusive (no result: RORg inh, Gal4-VP16 FLuc, MCF10A rerep, SW480 rerep)
CCCn1c(SCC(=O)NC2CC2)nnc1-c1cccs1	SW480 rerep inconclusive
O=C(NCCCN1CCOCC1)C(c1ccccc1)c1ccccc1	none
Cc1onc(-c2ccccc2Cl)c1C(=O)Nc1ccc(CN2CCCC2)cc1	MCF10A rerep inconclusive
CCOc1ccc(NC(=O)CC2C(=O)N(c3ccccc3)C(=O)N2Cc2ccc3c(c2)OCO3)cc1 (centres undefined)	none (no result: RORg inh, Gal4-VP16 FLuc, MCF10A rerep, SW480 rerep)
C=CCOc1c(Br)cc(/C=N/n2c(CC)n[nH]c2=S)cc1Br	RORg inh 7.94µM, Gal4-VP16 FLuc 7.94µM, MCF10A rerep 16.4µM, KB-V1 cytotox inconclusive, KB-3-1 cytotox inconclusive, SW480 rerep inconclusive
Cc1nc(CC(=O)c2c(C)cc(O)cc2O)cs1	RORg inh inconclusive, Gal4-VP16 FLuc inconclusive, KB-V1 cytotox 21µM, KB-3-1 cytotox 21µM
Cc1c(Br)c([N+](=O)[O-])nn1CC(=O)N1CCc2ccccc2C1	KB-V1 cytotox 16µM
Cc1cccc(N2CCN(C(=O)c3ccc4ncsc4c3)CC2)c1C	MCF10A rerep 9.2µM, KB-V1 cytotox inconclusive, KB-3-1 cytotox 4.6µM, SW480 rerep 10µM
Cc1cc(NC(=O)c2cc3cccc([N+](=O)[O-])c3[nH]2)ccc1F	KB-3-1 cytotox inconclusive
CCOC(=O)Cn1ccc2cc(S(=O)(=O)N3CCCC3)ccc21	none (no result: RORg inh, Gal4-VP16 FLuc, MCF10A rerep, SW480 rerep)
Cc1ccccc1OCc1nnc(SCC(=O)O)n1-c1cccc(Cl)c1	MCF10A rerep inconclusive
COc1ccc(O[C@H]2C=C[C@@H](c3ccccc3)O[C@H]2CO/N=C(/C)CCC(=O)OC[C@@H]2O[C@H](C#Cc3ccccc3)C=C[C@@H]2Oc2ccc(C)cc2)cc1	none (no result: MCF10A rerep, KB-V1 cytotox, KB-3-1 cytotox, SW480 rerep)
O=C(COc1ccccc1Br)N1CCN(c2ccccc2)CC1	KB-V1 cytotox 18.4µM
O=C1N/C(=N\N=C\c2cccs2)SC1Cc1ccc(Cl)cc1 (centres undefined)	RORg inh 1.1µM, Gal4-VP16 FLuc 0.63µM, MCF10A rerep inconclusive
O=C(Nc1nc2ccccc2n1CCN1CCCCC1)c1ccco1	Gal4-VP16 FLuc inconclusive, SW480 rerep inconclusive
CC(C)(C)c1ccc(OCCC(=O)Nc2cccc(S(=O)(=O)N3CCCCC3)c2)cc1	RORg inh inconclusive, KB-V1 cytotox 21µM, KB-3-1 cytotox inconclusive
O=C(Cc1noc2ccccc12)NNC(=S)Nc1ccc(Cl)cc1	RORg inh 11.2µM
Cc1cccc(NC(=O)CSc2nnc(-c3ccccc3C)o2)c1	RORg inh 5µM, KB-V1 cytotox inconclusive
Cc1ccc(CCNC(=O)c2cn(C)c3ccc(S(=O)(=O)N4CCC(C)CC4)cc3c2=O)cc1	KB-3-1 cytotox inconclusive (no result: RORg inh, Gal4-VP16 FLuc, MCF10A rerep, SW480 rerep)
CC(=O)c1c(C)[nH]c(-c2ccccc2)nc1=S	RORg inh 3.16µM, Gal4-VP16 FLuc inconclusive
O=C(NC(=S)N1CCN(C(c2ccccc2)c2ccccc2)CC1)c1ccc(S(=O)(=O)N2CCOCC2)cc1	RORg inh 0.32µM, Gal4-VP16 FLuc 0.028µM, KB-V1 cytotox 21µM
COC(=O)CNC(=O)C(=O)OC	none (no result: MCF10A rerep, KB-V1 cytotox, KB-3-1 cytotox, SW480 rerep)
CCN(C)C1CN(Cc2cn(Cc3cccc(C(F)(F)F)c3)nn2)S(=O)(=O)C1 (centres undefined)	KB-V1 cytotox inconclusive (no result: RORg inh, Gal4-VP16 FLuc, MCF10A rerep, SW480 rerep)
CCOC(=O)c1c(C)[nH]c(C(=O)CN2C(=O)NC3(CCCC3)C2=O)c1C	none
Fc1ccc(-c2nc(-c3cccs3)[nH]c2-c2ccc(F)cc2)cc1	MCF10A rerep inconclusive, KB-V1 cytotox 16µM, KB-3-1 cytotox 18µM
Cc1ccc(NC(=O)CSc2nnc(-c3ccccc3C)o2)cc1C	RORg inh 14µM, Gal4-VP16 FLuc inconclusive
Cc1cc(C(=O)Nc2ccc(Br)cc2)c2ccccc2n1	none
CCC(Cn1nnc2ccccc2c1=O)NC(=O)Nc1ccccc1Cl (centres undefined)	none (no result: RORg inh, Gal4-VP16 FLuc, MCF10A rerep, SW480 rerep)
CN1C(=O)/C(=C/c2ccccc2OCc2cccc(F)c2)NC1=S	RORg inh 4µM, Gal4-VP16 FLuc 3.2µM
Cc1ccc(NS(=O)(=O)c2ccc(C)c(NC(=O)COc3ccccc3)c2)c(C)c1	KB-V1 cytotox 20.6µM
CCN(CC)c1ccc(/C=N/NC(=O)c2cccc(S(=O)(=O)N3CCOCC3)c2)c(O)c1	RORg inh 2.8µM, Gal4-VP16 FLuc 11µM, MCF10A rerep 15µM, KB-V1 cytotox inconclusive, KB-3-1 cytotox 7.3µM, SW480 rerep inconclusive
Cc1cccc(C)c1NC(=O)C(c1ccncc1)N1CCN(CCN(C)C)CC1 (centres undefined)	none (no result: RORg inh, Gal4-VP16 FLuc, MCF10A rerep, SW480 rerep)
CCOC1=C2[C@H](c3ccccc3F)N(S(=O)(=O)c3ccc(C)cc3)C[C@H]2n2c(=O)n(-c3ccccc3)c(=O)n2C1	none (no result: RORg inh, Gal4-VP16 FLuc, MCF10A rerep, SW480 rerep)
Cc1sc2ncnc(NCC(C)(C)N3CCOCC3)c2c1C	RORg inh inconclusive, Gal4-VP16 FLuc 17.8µM, KB-V1 cytotox 4.11µM, KB-3-1 cytotox inconclusive
CN(C(=O)CSc1nc2ccccc2n1CC(=O)N(C)c1ccc(F)cc1)c1ccccc1	none (no result: RORg inh, Gal4-VP16 FLuc, MCF10A rerep, SW480 rerep)
CC(=O)OC1COC(n2c(O)c(N=NC(N)=S)c3ccccc32)C(OC(C)=O)C1OC(C)=O (centres undefined)	RORg inh 6.3µM, Gal4-VP16 FLuc 10µM, MCF10A rerep 0.65µM, KB-V1 cytotox inconclusive, SW480 rerep inconclusive
Cc1cccc(NC(=O)CC2C(=O)NCCN2C(=S)Nc2ccccc2)c1 (centres undefined)	RORg inh inconclusive, MCF10A rerep 16.4µM
C=CCNC(=S)NNc1nc2c(c(=O)[nH]1)C1(CCCCC1)Cc1ccccc1-2	RORg inh 1µM, Gal4-VP16 FLuc 1.8µM, MCF10A rerep 23µM, KB-V1 cytotox inconclusive, SW480 rerep inconclusive
